Screen size: about 53,000 sequences; about 3,700 (7%) were called active. Shown is part of a subset that was picked to be rich in actives. Unmarked numbers belong to inactive results.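 How the source made its calls: active means gene knockdowns whose robust z-score for IL-1 alpha signal is at least 2 or at most -2, so actives lie on both sides; inactive means the rest.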

This assay can be described thus: Components of the Cytosolic LPS Sensing Pathway: Gene Identification via Genome-wide siRNA Screen.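 Further: robust z of the log signal after scaling to non-targeting control siRNA wells of the plate.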 To be noted: RAW264.7 macrophages, IL-1a HTRF, actives lie on both sides, screened at 100 nM (by protocol), cells primed 5 h with Pam3CSK4 first. The procedure, abridged:
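Cells (RAW264.7, 1×10^4 per well) were transfected with siRNA at 100 nM and cultured 48h at 37 degrees C. Pam3CSK4 was added for 5 hours; LipidA transfection followed for 24 hour. IL-1a was then measured by HTRF.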
As for GCAGAGGAGUGAAUAGAUATT against Dtx3l, the z-score is 0.45.
The value for GGAUGCUAAUUCAAGUCUUTT against Slc1a7 was 0.292; that for GGCCUUCACUGAUGAAUGUTT against Pramel32 was -2.21 (active); that for GCAUUCAGUUGGGACAGUATT against Hsh2d was 0.443.
For GCCGUUUAUUCAUUGCACUTT against Cdc123 the value was 1.21; for GGGAAUUUACCAAGUACCCTT against Nedd9, 1.53.
Consider GGACUAGUGUGAAAAAGGATT against Nsd1, for which the z-score is -2.87 (active).
The value for GCCUGUGUGCUGUUGUGUUTT against Krtap5-1 was 1.33; that for GGACCAUGUGAUAAUAUCGTT against Als2 was -0.599; that for CCCAGAGCCAGGUUCAAACTT against AY702103 was 0.78.
Regarding GGAAUUUGAAGCUGUCACUTT against Spata2, the z-score is -0.433.
For GGAGAGACUCAGGAGUUUUTT against Rnd2 the value was 2.74 (active); for GCGAACUCGGGAAACAACUTT against Rnf4, -0.0525.
The value for GGCAUUUUCACAAAAGACUTT against Rab23 was -1.43; that for GGAAUCAUCUGAACACACATT against Ctcf was -2.18 (active).
Take GGACAGAGCAUCACAGAAGTT against Tmem154: the z-score was -2.33 (active).
For CCCUGUUAAGGAAUGCAAATT against Chil1 the value was 0.367.
With CCCAAUUUGGAGCUAUCAGTT against Cwh43, the z-score is -0.89.
Consider GGAGAAUUUGGAAAGUGAGTT against Rnf150, for which the z-score was 0.0696.
Consider GGGAGUAGAGAUCAAAGGCTT against Cfb, for which the z-score was -0.0723.
Regarding CGAAAUCUUUUCUAACCACTT against Drd4, the z-score was 6.59 (active).
CCAUCCUUCCGAAAGACGATT against Lcn10: the z-score is 0.465.
Regarding GCCUGAGGAAUCGUGACAUTT against Olfr51, the z-score is -1.58.
On to GGCAAUCCCAUAGAGGCUGTT against Mief2, for which the z-score is -2.64 (active).
With CGAUGGUGAUUAUCUAAAATT against Tm4sf4, the z-score was -0.0694.
As to CCUUUCCUACUCUGUACCCTT against Abcg1, the z-score was 2.22 (active).
For GCCUCUUCGAACUCACUAUTT against St6galnac3 the value was -0.807; for GGACUAUGGUGGGAACUAGTT against Tas2r119, -0.564.
For GCACUAUCCACAUGCACAUTT against Olfr1281 the value was 0.469.
Take GCUCUCCUUGAUCGAGAGATT against Spryd7: the z-score is -2.65 (active).
For CCUGAAAAGCUAUUGGGUATT against Baat, the z-score is -0.196.
The value for GGAAUUUGAAACUUACGGCTT against Oc90 was 0.379; that for GGUAGAAGAGAACUGGACATT against Oas1a was 0.228; that for GGAUUUUGUCGGCAAGGCCTT against Ap5s1 was -3.12 (active).
With GGAUCCACAGUCAUUCAGATT against Sike1, the z-score was 1.13.
The value for ACAUGACAAACAACACUAUTT against Olfr960 was -0.891; that for GCCUCCUGAAUGAUGACAUTT against Klk1b24 was -0.97.
With CCGAAGUCAACUAAACUUATT against Rmc1, the z-score is 0.732.
The value for GCUUUCAAGUGGUUAUGAATT against Nsun6 was 0.0136; that for GGCACAGAAUAUCCACCACTT against Olfr283 was -1.01; that for GGUGGUCACUAAGAAGUUCTT against Prps1l1 was 2.48 (active).
For GGACACUAUAAGAAAGGAATT against Fnta the value was 0.708; for CCCAGGAACUAUGAGUUGUTT against Rnf31, -1.87.
For GCCUUUAACAGCUCUUAAUTT against Gm4894, the z-score is 0.999.
Take GGUGAAGAUCUGAUAAGAATT against Epb41: the z-score is -1.44.
For GCUGUGUGCCACUUUAUGUTT against Ebna1bp2, the z-score is 0.583.
Turning to GGGAAUUUCAGGCUAUAUUTT against Taf2, the z-score was 1.13.
Consider GCCUGUGAUCUUUUGUAUCTT against Olfr835, for which the z-score was -0.726.
The value for CCGGUUGAGUUCACAGAAUTT against Atad3aos was -2.44 (active).
In the case of GGUUGCUCACUCAUUUAACTT against Pa2g4, the z-score was 2.18 (active).
Regarding GGAAAACUUUAGCUACAAATT against Ppp4r4, the z-score was -0.231.
With GCUGCUAUGAGAGAGUUUUTT against Serpind1, the z-score is 2.18 (active).
Turning to GGUGUUAUCUGCAUCAUCATT against Cyp4f15, the z-score was -1.42.
Turning to GGACAAAAUUAGACCUUUGTT against Arf2, the z-score was 0.47.
The value for GGUUACCUAUUGGAUGACATT against Muc19 was -1.43.
Turning to GGUCAAGAGUGCAUUCAAATT against Olfr1445, the z-score was 0.266.
In the case of GGACAUGAAAGUUGACCUGTT against Mrps31, the z-score was 0.465.
For GGUAUGUAACGGUAUUUAATT against Gja1 the value was 2.66 (active).
For GGAGCUUGCCAUAUUCCUCTT against Leprotl1 the value was 0.915; for GGAUUUAUGGCAAGUUUCUTT against Ppp2r5e, 0.00387; for GGCUCUCUUCGGGAAUACUTT against Tmem234, 1.22.
With GCUAAGUCGGAGCAGUUUUTT against Clba1, the z-score is 2.07 (active).
With GGGAAGGAUGACCUAACAATT against Gpatch4, the z-score was -0.839.
For the sequence CCACCUAAUUUAUUGCUGUTT against Mafk, the z-score was 0.745.
For GGUUCUUGUUCAUUCUCUUTT against Slc4a4, the z-score is -0.0837.
For GGACUGCUGGGAGAACUUUTT against Zcchc3 the value was 0.76; for GCGAUUGUCAUUCUCUUUUTT against Jak3, 0.711.
Take GGAUCAAAAACACAUACUUTT against Adgre4: the z-score was 2.37 (active).
For GGUUUUGAGAUUGAAAGAATT against Myof, the z-score is -0.344.
The value for GGUGCUUGAUUUUGUGCAGTT against Psmd13 was -0.00516; that for CCUAAUGGAAGGGAAGCCATT against Cox19 was -2.06 (active); that for “CGAUCCCUGUCUGUUGGAUTT against Spint4” was 0.944.
The value for GGAAACCGAAUUCCAAGGGTT against Ddx25 was 1.78; that for GGACUUGAGUCAGCUCAUCTT against Fastk was -1.38.
Consider GGGUCAUUUCCUAUGCAGGTT against Olfr866, for which the z-score was -1.24.
The value for CCAGACAGAAGGGUUAGCUTT against Mrps36 was -2.03 (active).
As for GGAUUAUGGUACCAAGCGCTT against Umps, the z-score is 1.21.
As for GGAGGGAUCUAAGGAACAGTT against Fgf8, the z-score was 0.263.
With CCGGGUCAGGACAAUUCAUTT against Hsd17b1, the z-score is 1.87.
As to GGACUACAUAAGGAAGGUUTT against Ccdc130, the z-score is 1.64.
With GGGCGACACAAGGUUUUUGTT against Kif3a, the z-score was 2.61 (active).
With GCAUCGCAUAUUGGAAUGCTT against Lim2, the z-score was 0.366.
For the sequence GGAUGUUCUUGCUCAUGUGTT against Fam149b, the z-score was 0.605.
Regarding CCGAAAACUUAUCUAGAAATT against BC023105, the z-score is -0.846.
In the case of GGAGAUUGUUGACCUGGUCTT against Tuba3b, the z-score was 2.03 (active).
Regarding CCUUCUGGAGUACAUAUCCTT against Trip6, the z-score is 0.16.
On to GGAUGAGAAUAUUGAAAGATT against 4932415M13Rik, for which the z-score was -0.225.
As to GGAGCAAUUAAAGGUGUCATT against Fpr-rs3, the z-score was -0.159.
GGUUUUAGGAUCCUAGAAGTT against Ap1s1: the z-score was 0.957.
With CGGCGACAUUGUUUUGCUATT against Acvr2a, the z-score was 1.19.
The value for GGGUGUCUUACACCUUACATT against Sertad2 was -1.48; that for GGAUCCUGUUAAGAUUAUCTT against Phykpl was -0.0411.
As to GCAUUUGUGGCCUAUGCUCTT against Naprt, the z-score was -2.16 (active).
With GGCACUGUUGUGGCUGAAATT against Coro1a, the z-score is 1.47.
As to GGAAACAUAACCUUCAAUGTT against Wdr3, the z-score was 1.13.
In the case of GCAGCACGAACUGAUGACGTT against Plcd3, the z-score is -2.18 (active).
In the case of “GCCUUUUAGCUGUUCAGGATT against Nlrc5”, the z-score is 1.83.
In the case of GGGAAUCAUGAUAUGUUUCTT against Tmem186, the z-score was -0.217.
The value for CCCACUUGUGGCAGUGUACTT against Stub1 was 0.818; that for GGAUGGUCUUAGGAUUACGTT against Fgf15 was 2.04 (active); that for GCAAUGUGUAUCAGCCGACTT against Gprc5b was 3.38 (active).
AACUUUCUCAUUCUUACUGTT against Olfr961: the z-score is -1.22.
For GGGCUCAUUGCUAAAACACTT against Sgcg the value was -0.221.
Turning to GGCAAAGAAUUCAAUCGGATT against Atp2b2, the z-score was -0.235.
For GGAAAGGUUUAAUCAUGAATT against Spred1 the value was 0.602; for GCUUUUCAGUCUCAUAGUGTT against Huwe1, 0.468; for CGCAAGGACCGAUCUGAUGTT against Rnps1, -2.41 (active).
With GGUCUUCCAAGAAAAAGGCTT against a, the z-score is 1.07.
On to GGAUAUCGUCUGCUACCUGTT against Dgkb, for which the z-score is 0.945.

The values above are taken from PubChem BioAssay AID1508600 (Functional Genomics Laboratory (NCATS/FGL), 2020).
